# In PubChem BioAssay (NCATS):
# Inconclusive results are not listed. Where a call stands in place of a potency, no number is given. Active and inactive are the calls of the source. Calls follow the shape of the dose curve; as a rule, active = well fitted inhibition curve with a large enough effect; inconclusive = small, poorly fitted or top-dose-only effect; inactive = no such curve, though single readings can be large or run the other way.
# Legend:
# [1] = system: Zika virus NS2B-NS3 protease (unlinked complex); experiment: Primary screen GU Rhodamine qHTS for Zika virus inhibitors: Unlinked NS2B-NS3 protease assay (AID 1347159); also: nearly all actives have a fitted effect of over 60% in size
# Method in brief: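 Unlinked NS2B/NS3, 25 nM; Rhod110 peptide, 1.5 microM; compounds, up to 114 microM. Reaction run 15 min at RT in 10 mM Tris-HCl pH 8.0, 0.01% Tween 20; kinetic fluorescence change fitted with a 4-parameter Hill model.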
# [2] = system: Zika virus NS2B-NS3 protease (linked construct); experiment: Primary screen NINDS Rhodamine qHTS for Zika virus inhibitors (AID 1347160); also: nearly all actives have a fitted effect of over 55% in size
# Method in brief: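 Single-chain NS2B-NS3 protease, 25 nM, pH 8.0; compounds preincubated 15 min. Activity: Rhodamine110 release from 1.5 microM substrate over 15 min, room temperature, data fitted to 4-parameter Hill.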
# Potency is read from the fitted curve at half-maximal effect.
SMILES,Potency [1],Potency [2]
FC(F)(F)Oc1ccc(-c2ccc3nnc(C(F)(F)F)n3c2)cc1,inactive,inactive
CC1(C)CC2C3=CCC4[C@@]5(C)CC[C@H](OC6OCC(O)C(OC7OC(CO)C(O)C(O)C7O)C6O)C(C)(C)C5CC[C@@]4(C)[C@]3(C)C[C@H](O)[C@@]2(CO)[C@H](OC(=O)c2ccccc2)C1 (stereo partly specified),inactive,inactive
C=C1CCC2(OC1)OC1CC3C4CC=C5CC(O)CC(O[C@@H]6OC[C@H](OC(=O)C(O)C(C)CC)[C@H](O)[C@H]6O[C@@H]6O[C@@H](C)[C@H](O)[C@@H](O)[C@H]6O)C5(C)C4CCC3(C)C1C2C (stereo partly specified),inactive,inactive
Oc1ccc(CC2NCCc3cc(O)c(O)cc32)cc1 (stereo unspecified),inactive,inactive
CC1(C)C2CC[C@@]34CC(CC[C@H]3[C@]2(C)CC[C@@H]1O[C@@H]1O[C@H](CO)[C@@H](O)[C@H](O)[C@H]1O)[C@](C)(O)C4 (stereo partly specified),inactive,inactive
O=C(COCC(=O)N1CCN(C(c2ccccc2)c2ccccc2)CC1)Nc1ccc(Cl)cc1C(=O)O,11.2 µM (active),12.6 µM (active)
CC1(C(=O)O)CCCC2(C)C3CCC4CC3(CCC12)CC4C(=O)O (stereo unspecified),inactive,inactive
OC[C@H]1O[C@@H](OCc2ccccc2)[C@H](O[C@@H]2OC[C@@H](O)[C@H](O)[C@H]2O)[C@@H](O)[C@@H]1O,inactive,inactive
C=C1CC23CC1CCC2C12OC(=O)C(C)(C(O)C(O)C1O)C2C3C(=O)O (stereo unspecified),inactive,inactive
CC(C)C1NC(=O)C2CCCN2C1=O (stereo unspecified),inactive,inactive
CC(=O)N[C@H]1[C@H](O[C@H]2CC[C@]3(C)C4CC=C5[C@@H]6CC(C)(C)CC[C@]6(C(=O)O)[C@H](O)C[C@@]5(C)[C@]4(C)CC[C@H]3C2(C)C)O[C@H](CO)[C@@H](O)[C@@H]1O (stereo partly specified),inactive,inactive
CC1(C)OC(=O)C=C[C@@]2(C)C1CC(=O)[C@]1(C)C2CC[C@@]2(C)[C@H](c3ccoc3)OC(=O)[C@H]3O[C@]321 (stereo partly specified),inactive,inactive
COc1cc(/C=C/C(=O)O[C@H]2C[C@@H]3C(C(=O)O)=CO[C@@H](O[C@@H]4O[C@H](CO)[C@@H](O)[C@H](O)[C@H]4O)[C@@H]3[C@H]2C)ccc1O,inactive,inactive
C=C1CC2C3(C)C(O)CC(=O)C(C)(C)C3C(O)C(OC(C)=O)C2(C)C2C(=O)OC(C)(C(=O)OC)C(=O)C12C (stereo unspecified),inactive,inactive
COc1ccccc1CN[C@H]1CCCN[C@H]1c1ccccc1,inactive,inactive
COc1ccc(C2OCC3C(c4cc(OC)c5c(c4)OCO5)OCC23)cc1OC (stereo unspecified),inactive,inactive
CC1=CC23[C@H](C=C(C(=O)O)[C@@H]2COC(=O)[C@]3(O)CO)[C@@H]1C (stereo partly specified),inactive,inactive
C=C(C)[C@@]1(O)C[C@@]2(C)C(=CC1=O)CC[C@@H](O)[C@@H]2C,inactive,inactive
C=C1C[C@H](O)[C@@H](O)[C@@]2(C)C1[C@@H](O)[C@H]1OC(=O)C3[C@@H](C)[C@@H](O)[C@H](O)C2[C@]31C (stereo partly specified),inactive,inactive
COc1c(C)c(OCC(O)C(C)(C)O)cc2c1CNC2=O (stereo unspecified),inactive,inactive
COc1cc(O[C@@H]2O[C@H](CO[C@H]3OC[C@](O)(CO)[C@H]3O)[C@@H](O)[C@H](O)[C@H]2O)cc(OC)c1O,inactive,inactive
C=C(C(=O)OC)[C@]12O[C@@](C)(CC[C@@]3(O)/C(=C\C)C(=O)O[C@]3(C)C[C@@H]1OC(=O)C(CO)CN1CCCC1C(=O)O)CC2=O (stereo partly specified),inactive,inactive
CC(=O)OC[C@]12[C@H](OC(C)=O)[C@H](OC(=O)c3ccccc3)[C@@H]3[C@@H](OC(C)=O)[C@]1(OC3(C)C)[C@H](C)C[C@H](OC(=O)c1ccccc1)[C@@H]2OC(=O)c1ccccc1,inactive,inactive
COc1ccc(-n2[nH]c3c(cnc4ccccc43)c2=O)cc1,inactive,inactive
CC(=O)NC1C(OC2CCC3(C)C(CCC4(C)C3CC=C3C5CC(C)(C)CCC5(C(=O)O)C(O)CC34C)C2(C)C)OC(CO)C(O)C1O (stereo unspecified),inactive,inactive
C=C(C(=O)O)[C@@H]1CC[C@@]2(C)CCC[C@@](C)(O)[C@@H]2C1,inactive,inactive
O=[N+]([O-])c1cc(Cl)ccc1S(=O)(=O)N1CCN(Cc2ccccc2)CC1,inactive,inactive
COC(=O)C1=COC(OC2OC(CO)C(O)C(O)C2O)C2C(C)C(OC(=O)/C=C/c3ccc(O)cc3)C(O)C12 (stereo unspecified),28.2 µM (active),inactive
